Experimental data as given in the supplement of paper PMC10849652.
Of roughly 7,900 targets only a part is listed; those with a hit were picked by preference. About 0.6% of all pairs of compound and target were hits.

How the values were obtained:
Test in all cases: log2 fold change, soluble protein after heating vs DMSO (PISA); higher = thermal stabilisation; K562 cells, 10 uM, 30 min; active = over 0.2 and 3.5 SD of the protein, either way, in both replicates (recomputed)
[1] = compound: COC1=CC=C(C=C1)CN2C=CC3=C2C=C(C=C3)C(=O)NO
Summary of the method: (§1)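 Soluble protein was defined as the supernatant after 21,000xg for 90 min. It came from K562 cells at 2×10^6 cells/mL given 10 μM compound for 30 min, heated in aliquots for 3 min across 48°C-58°C, pooled, and extracted in PBS with 0.5% NP-40 at 4°C, and was quantified by TMTpro 16plex LC-MS/MS with equalised channel sums. Thermal stability against control samples, from duplicates, is reported as log2 fold change.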

filanesib = compound: CON(C)C(=O)N1N=C(c2cc(F)ccc2F)S[C@@]1(CCCN)c1ccccc1 [filanesib]
Summary of the method: as §1

zotarolimus = compound: CO[C@H]1C[C@@H]2CC[C@@H](C)[C@@](O)(O2)C(=O)C(=O)N2CCCC[C@H]2C(=O)O[C@H]([C@H](C)C[C@@H]2CC[C@H](n3cnnn3)[C@H](OC)C2)CC(=O)[C@H](C)/C=C(\C)[C@@H](O)[C@@H](OC)C(=O)[C@H](C)C[C@H](C)/C=C/C=C/C=C/1C [zotarolimus]
Summary of the method: as §1

idasanutlin = compound: COc1cc(C(=O)O)ccc1NC(=O)[C@@H]1N[C@@H](CC(C)(C)C)[C@](C#N)(c2ccc(Cl)cc2F)[C@H]1c1cccc(Cl)c1F [idasanutlin]
Summary of the method: as §1

alisertib = compound: COc1cc(Nc2ncc3c(n2)-c2ccc(Cl)cc2C(c2c(F)cccc2OC)=NC3)ccc1C(=O)O [alisertib]
Summary of the method: as §1

[2] = compound: COc1cc2nc(-c3cc(F)ccc3O)nc(N[C@@H]3CNC[C@H]3C(C)(C)O)c2cc1OC
Summary of the method: as §1

gefitinib = compound: COc1cc2ncnc(Nc3ccc(F)c(Cl)c3)c2cc1OCCCN1CCOCC1 [gefitinib]
Summary of the method: as §1

[3] = compound: COc1cccc2cc(-c3nc([C@H]4CC[C@H](C(=O)O)CC4)n4ncnc(N)c34)[nH]c12
Summary of the method: as §1

lapatinib = compound: CS(=O)(=O)CCNCc1ccc(-c2ccc3ncnc(Nc4ccc(OCc5cccc(F)c5)c(Cl)c4)c3c2)o1 [lapatinib]
Summary of the method: as §1

pictilisib = compound: CS(=O)(=O)N1CCN(Cc2cc3nc(-c4cccc5[nH]ncc45)nc(N4CCOCC4)c3s2)CC1 [pictilisib]
Summary of the method: as §1

[4] = compound: CS(=O)(=O)c1ccc(-c2cnc(N)c(C(=O)Nc3ccccc3)n2)cc1
Summary of the method: as §1

crizotinib = compound: C[C@@H](Oc1cc(-c2cnn(C3CCNCC3)c2)cnc1N)c1c(Cl)ccc(F)c1Cl [crizotinib]
Summary of the method: as §1

[5] = compound: C[C@@H]1COCCN1C2=NC(=NC(=C2)C3(CC3)S(=O)(=O)C)C4=C5C=CNC5=CC=C4
Summary of the method: as §1

[6] = compound: C[C@H](C1=CC=C(C=C1)C(=O)NC2=C3C=CNC3=NC=C2)N
Summary of the method: as §1

duvelisib = compound: C[C@H](Nc1ncnc2nc[nH]c12)c1cc2cccc(Cl)c2c(=O)n1-c1ccccc1 [duvelisib]
Summary of the method: as §1

gandotinib = compound: Cc1cc(Nc2cc(CN3CCOCC3)c3nc(C)c(Cc4ccc(Cl)cc4F)n3n2)n[nH]1 [gandotinib]
Summary of the method: as §1

tozasertib = compound: Cc1cc(Nc2cc(N3CCN(C)CC3)nc(Sc3ccc(NC(=O)C4CC4)cc3)n2)n[nH]1 [tozasertib]
Summary of the method: as §1

[7] = compound: Cc1cc(SCc2sc(-c3ccc(C(F)(F)F)cc3)nc2C)ccc1OCC(=O)O
Summary of the method: as §1

doramapimod = compound: Cc1ccc(-n2nc(C(C)(C)C)cc2NC(=O)Nc2ccc(OCCN3CCOCC3)c3ccccc23)cc1 [doramapimod]
Summary of the method: as §1

ispinesib = compound: Cc1ccc(C(=O)N(CCCN)[C@@H](c2nc3cc(Cl)ccc3c(=O)n2Cc2ccccc2)C(C)C)cc1 [ispinesib]
Summary of the method: as §1

Measured: log2 fold change

NMNAT1 (UniProt Q9HAN9)
Sequence of UniProt Q9HAN9 (Q9HAN9 whole entry, looked up): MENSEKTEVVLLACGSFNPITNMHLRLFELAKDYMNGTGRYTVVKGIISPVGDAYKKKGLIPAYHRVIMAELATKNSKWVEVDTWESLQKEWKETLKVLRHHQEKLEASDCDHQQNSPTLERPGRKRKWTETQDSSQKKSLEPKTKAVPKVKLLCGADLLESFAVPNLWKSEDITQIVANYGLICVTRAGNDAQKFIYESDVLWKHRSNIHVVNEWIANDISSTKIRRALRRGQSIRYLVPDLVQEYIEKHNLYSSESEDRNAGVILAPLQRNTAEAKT
inactive: [1] -0.168 | filanesib 0.354 | zotarolimus -0.023 | idasanutlin 0.154 | alisertib -0.115 | [2] 0.132 | gefitinib -0.022 | [3] -0.102 | lapatinib 0.018 | pictilisib -0.014 | [4] -0.053 | crizotinib -0.016 | [5] -0.435 | [6] 0.164 | duvelisib -0.046 | gandotinib 0.132 | tozasertib 0.024 | [7] -0.056 | doramapimod 0.296 | ispinesib -0.212

NNMT (UniProt P40261)
Sequence of UniProt P40261 (P40261 whole entry, looked up): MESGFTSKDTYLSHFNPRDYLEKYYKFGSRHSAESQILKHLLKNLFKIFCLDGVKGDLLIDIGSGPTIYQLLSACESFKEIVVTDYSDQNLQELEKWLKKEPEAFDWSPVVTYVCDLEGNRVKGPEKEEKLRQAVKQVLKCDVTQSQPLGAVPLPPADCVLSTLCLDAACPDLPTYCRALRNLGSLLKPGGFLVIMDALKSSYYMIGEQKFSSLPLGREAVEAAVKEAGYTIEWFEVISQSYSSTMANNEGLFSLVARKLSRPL
inactive: [1] -0.057 | filanesib -0.163 | zotarolimus -0.001 | idasanutlin -0.076 | alisertib -0.06 | [2] 0.216 | gefitinib 0.041 | [3] 0.017 | lapatinib -0.019 | pictilisib 0.06 | [4] 0.039 | crizotinib -0.08 | [5] 0.085 | [6] -0.06 | duvelisib 0.06 | gandotinib -0.002 | tozasertib -0.007 | [7] -0.09 | doramapimod 0

NFYC (UniProt Q13952)
Sequence of UniProt Q13952 (Q13952 whole entry, looked up): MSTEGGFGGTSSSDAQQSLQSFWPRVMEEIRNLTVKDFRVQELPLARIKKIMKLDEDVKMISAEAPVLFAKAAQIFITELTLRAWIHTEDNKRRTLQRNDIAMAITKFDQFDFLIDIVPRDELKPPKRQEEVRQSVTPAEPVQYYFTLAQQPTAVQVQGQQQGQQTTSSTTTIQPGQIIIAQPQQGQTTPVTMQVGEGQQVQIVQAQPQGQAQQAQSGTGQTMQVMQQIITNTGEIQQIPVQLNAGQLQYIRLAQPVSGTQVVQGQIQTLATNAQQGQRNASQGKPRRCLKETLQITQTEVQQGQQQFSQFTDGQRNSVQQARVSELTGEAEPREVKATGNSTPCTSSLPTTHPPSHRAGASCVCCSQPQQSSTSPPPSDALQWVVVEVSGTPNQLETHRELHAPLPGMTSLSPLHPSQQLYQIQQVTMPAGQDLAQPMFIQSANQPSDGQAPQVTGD
inactive: [1] -0.026 | filanesib -0.023 | zotarolimus 0.004 | idasanutlin -0.065 | alisertib -0.036 | [2] 0.017 | gefitinib -0.018 | [3] 0.127 | lapatinib 0.033 | pictilisib 0.092 | [4] 0.022 | crizotinib 0.013 | [5] 0.054 | [6] 0.005 | duvelisib 0.086 | gandotinib 0.002 | tozasertib 0.022 | [7] 0.027 | doramapimod 0.001 | ispinesib 0.089

NOB1 (UniProt Q9ULX3)
Sequence of UniProt Q9ULX3 (Q9ULX3 whole entry, looked up): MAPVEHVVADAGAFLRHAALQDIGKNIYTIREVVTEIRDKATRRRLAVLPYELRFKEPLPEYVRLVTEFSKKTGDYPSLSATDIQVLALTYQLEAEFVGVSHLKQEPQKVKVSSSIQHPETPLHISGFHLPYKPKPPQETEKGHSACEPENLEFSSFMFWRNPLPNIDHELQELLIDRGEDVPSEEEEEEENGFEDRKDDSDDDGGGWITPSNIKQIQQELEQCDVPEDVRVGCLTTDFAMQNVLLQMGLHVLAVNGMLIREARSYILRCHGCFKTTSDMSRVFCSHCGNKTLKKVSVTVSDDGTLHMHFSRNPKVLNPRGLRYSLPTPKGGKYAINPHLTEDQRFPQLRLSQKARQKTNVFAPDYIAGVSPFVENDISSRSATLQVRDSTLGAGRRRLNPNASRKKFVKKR
inactive: [1] 0.16 | filanesib 0.001 | zotarolimus 0.026 | idasanutlin 0.068 | alisertib -0.14 | [2] 0.044 | gefitinib 0.01 | [3] -0.13 | lapatinib 0.045 | pictilisib -0.042 | [4] 0.012 | crizotinib -0.142 | [5] -0.033 | [6] 0.15 | duvelisib -0.046 | gandotinib 0.019 | tozasertib -0.067 | [7] 0.113 | doramapimod 0 | ispinesib -0.038

NME1 isoform 2 (UniProt P15531)
Sequence of UniProt P15531 (P15531 whole entry, looked up): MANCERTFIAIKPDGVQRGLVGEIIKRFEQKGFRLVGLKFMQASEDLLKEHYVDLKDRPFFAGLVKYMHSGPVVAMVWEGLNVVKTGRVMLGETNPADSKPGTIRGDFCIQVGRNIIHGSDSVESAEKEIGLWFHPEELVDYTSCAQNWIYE
inactive: [1] 0.017 | filanesib 0.007 | zotarolimus 0.001 | idasanutlin 0.022 | alisertib 0.062 | [2] 0.021 | gefitinib -0.063 | [3] 0.141 | lapatinib -0.009 | [4] 0.013 | crizotinib 0.012 | [5] 0.161 | [6] 0.01 | duvelisib 0.38 | gandotinib -0.144 | tozasertib -0.07 | [7] 0.195 | doramapimod -0.015 | ispinesib 0
active: pictilisib 0.666

NDUFA12 (UniProt Q9UI09)
active: ispinesib -0.385
inactive: [1] -0.011 | filanesib -0.071 | zotarolimus 0.002 | idasanutlin -0.213 | alisertib 0.019 | [2] -0.167 | gefitinib -0.086 | [3] 0.056 | lapatinib -0.04 | pictilisib 0.023 | [4] 0.107 | crizotinib -0.033 | [5] 0.025 | [6] 0.015 | duvelisib 0.033 | gandotinib -0.206 | tozasertib -0.048 | [7] 0.115 | doramapimod 0.03

PAFAH1B2 (UniProt P68402)
inactive: [1] 0.044 | filanesib -0.074 | zotarolimus 0.007 | idasanutlin 0.082 | alisertib 0.02 | [2] -0.071 | gefitinib 0.086 | [3] 0.033 | lapatinib 0.029 | pictilisib -0.28 | [4] 0.016 | crizotinib -0.017 | [5] -0.13 | [6] -0.054 | duvelisib 0.086 | gandotinib 0.16 | tozasertib -0.072 | [7] -0.066 | doramapimod 0.022 | ispinesib -0.002

NPC1 (UniProt O15118)
Sequence of UniProt O15118 (O15118 whole entry, looked up): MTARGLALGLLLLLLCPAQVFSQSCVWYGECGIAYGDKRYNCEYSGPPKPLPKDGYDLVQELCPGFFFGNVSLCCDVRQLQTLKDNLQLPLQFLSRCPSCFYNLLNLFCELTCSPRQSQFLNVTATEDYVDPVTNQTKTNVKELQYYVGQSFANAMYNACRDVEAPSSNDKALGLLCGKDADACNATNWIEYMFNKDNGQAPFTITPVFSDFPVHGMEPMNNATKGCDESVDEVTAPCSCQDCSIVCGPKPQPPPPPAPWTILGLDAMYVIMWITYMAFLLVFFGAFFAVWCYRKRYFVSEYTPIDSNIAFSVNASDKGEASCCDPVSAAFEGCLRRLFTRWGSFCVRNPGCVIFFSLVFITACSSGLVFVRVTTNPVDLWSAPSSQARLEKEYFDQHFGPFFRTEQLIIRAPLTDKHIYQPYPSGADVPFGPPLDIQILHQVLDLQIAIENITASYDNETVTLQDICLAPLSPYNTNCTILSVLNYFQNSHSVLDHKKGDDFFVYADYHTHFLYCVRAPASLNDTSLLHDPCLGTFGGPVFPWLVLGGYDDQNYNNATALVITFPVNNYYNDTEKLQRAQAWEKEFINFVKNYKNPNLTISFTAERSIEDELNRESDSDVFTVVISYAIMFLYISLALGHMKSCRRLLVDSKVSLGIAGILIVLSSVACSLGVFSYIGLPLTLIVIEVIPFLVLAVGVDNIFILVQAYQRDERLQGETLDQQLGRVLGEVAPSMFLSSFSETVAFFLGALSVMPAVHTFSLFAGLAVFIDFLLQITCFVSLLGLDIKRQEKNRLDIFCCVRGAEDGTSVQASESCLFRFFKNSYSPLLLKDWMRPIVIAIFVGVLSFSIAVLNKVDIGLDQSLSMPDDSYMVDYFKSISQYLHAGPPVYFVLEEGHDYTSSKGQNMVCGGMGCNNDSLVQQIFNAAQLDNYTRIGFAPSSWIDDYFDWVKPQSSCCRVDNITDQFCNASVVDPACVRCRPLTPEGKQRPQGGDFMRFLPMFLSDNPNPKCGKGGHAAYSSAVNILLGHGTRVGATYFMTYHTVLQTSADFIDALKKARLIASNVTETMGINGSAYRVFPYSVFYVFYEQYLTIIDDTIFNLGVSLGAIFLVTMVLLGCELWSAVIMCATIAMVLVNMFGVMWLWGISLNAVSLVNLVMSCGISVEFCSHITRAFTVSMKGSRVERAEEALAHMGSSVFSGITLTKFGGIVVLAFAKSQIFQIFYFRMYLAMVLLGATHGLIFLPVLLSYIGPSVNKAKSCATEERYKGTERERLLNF
inactive: [1] 0.04 | filanesib -0.12 | zotarolimus -0.038 | idasanutlin 0.025 | alisertib -0.067 | [2] 0.035 | gefitinib -0.027 | [3] 0.057 | lapatinib 0.026 | pictilisib 0 | [4] 0.016 | crizotinib -0.132 | [5] 0.024 | [6] -0.102 | duvelisib 0.043 | gandotinib 0.015 | tozasertib -0.04 | [7] -0.038 | doramapimod -0.087 | ispinesib -0.148

MRPL46 (UniProt Q9H2W6)
inactive: [1] -0.019 | filanesib 0.068 | zotarolimus 0.1 | idasanutlin -0.012 | alisertib -0.063 | [2] -0.088 | gefitinib 0.005 | [3] -0.029 | lapatinib 0.082 | pictilisib 0.011 | [4] 0.042 | crizotinib 0.039 | [5] -0.019 | [6] 0.186 | duvelisib -0.024 | gandotinib 0.026 | tozasertib -0.031 | [7] 0.054 | doramapimod 0.06 | ispinesib -0.157

NUP210 (UniProt Q8TEM1)
Sequence of UniProt Q8TEM1 (Q8TEM1 whole entry, looked up): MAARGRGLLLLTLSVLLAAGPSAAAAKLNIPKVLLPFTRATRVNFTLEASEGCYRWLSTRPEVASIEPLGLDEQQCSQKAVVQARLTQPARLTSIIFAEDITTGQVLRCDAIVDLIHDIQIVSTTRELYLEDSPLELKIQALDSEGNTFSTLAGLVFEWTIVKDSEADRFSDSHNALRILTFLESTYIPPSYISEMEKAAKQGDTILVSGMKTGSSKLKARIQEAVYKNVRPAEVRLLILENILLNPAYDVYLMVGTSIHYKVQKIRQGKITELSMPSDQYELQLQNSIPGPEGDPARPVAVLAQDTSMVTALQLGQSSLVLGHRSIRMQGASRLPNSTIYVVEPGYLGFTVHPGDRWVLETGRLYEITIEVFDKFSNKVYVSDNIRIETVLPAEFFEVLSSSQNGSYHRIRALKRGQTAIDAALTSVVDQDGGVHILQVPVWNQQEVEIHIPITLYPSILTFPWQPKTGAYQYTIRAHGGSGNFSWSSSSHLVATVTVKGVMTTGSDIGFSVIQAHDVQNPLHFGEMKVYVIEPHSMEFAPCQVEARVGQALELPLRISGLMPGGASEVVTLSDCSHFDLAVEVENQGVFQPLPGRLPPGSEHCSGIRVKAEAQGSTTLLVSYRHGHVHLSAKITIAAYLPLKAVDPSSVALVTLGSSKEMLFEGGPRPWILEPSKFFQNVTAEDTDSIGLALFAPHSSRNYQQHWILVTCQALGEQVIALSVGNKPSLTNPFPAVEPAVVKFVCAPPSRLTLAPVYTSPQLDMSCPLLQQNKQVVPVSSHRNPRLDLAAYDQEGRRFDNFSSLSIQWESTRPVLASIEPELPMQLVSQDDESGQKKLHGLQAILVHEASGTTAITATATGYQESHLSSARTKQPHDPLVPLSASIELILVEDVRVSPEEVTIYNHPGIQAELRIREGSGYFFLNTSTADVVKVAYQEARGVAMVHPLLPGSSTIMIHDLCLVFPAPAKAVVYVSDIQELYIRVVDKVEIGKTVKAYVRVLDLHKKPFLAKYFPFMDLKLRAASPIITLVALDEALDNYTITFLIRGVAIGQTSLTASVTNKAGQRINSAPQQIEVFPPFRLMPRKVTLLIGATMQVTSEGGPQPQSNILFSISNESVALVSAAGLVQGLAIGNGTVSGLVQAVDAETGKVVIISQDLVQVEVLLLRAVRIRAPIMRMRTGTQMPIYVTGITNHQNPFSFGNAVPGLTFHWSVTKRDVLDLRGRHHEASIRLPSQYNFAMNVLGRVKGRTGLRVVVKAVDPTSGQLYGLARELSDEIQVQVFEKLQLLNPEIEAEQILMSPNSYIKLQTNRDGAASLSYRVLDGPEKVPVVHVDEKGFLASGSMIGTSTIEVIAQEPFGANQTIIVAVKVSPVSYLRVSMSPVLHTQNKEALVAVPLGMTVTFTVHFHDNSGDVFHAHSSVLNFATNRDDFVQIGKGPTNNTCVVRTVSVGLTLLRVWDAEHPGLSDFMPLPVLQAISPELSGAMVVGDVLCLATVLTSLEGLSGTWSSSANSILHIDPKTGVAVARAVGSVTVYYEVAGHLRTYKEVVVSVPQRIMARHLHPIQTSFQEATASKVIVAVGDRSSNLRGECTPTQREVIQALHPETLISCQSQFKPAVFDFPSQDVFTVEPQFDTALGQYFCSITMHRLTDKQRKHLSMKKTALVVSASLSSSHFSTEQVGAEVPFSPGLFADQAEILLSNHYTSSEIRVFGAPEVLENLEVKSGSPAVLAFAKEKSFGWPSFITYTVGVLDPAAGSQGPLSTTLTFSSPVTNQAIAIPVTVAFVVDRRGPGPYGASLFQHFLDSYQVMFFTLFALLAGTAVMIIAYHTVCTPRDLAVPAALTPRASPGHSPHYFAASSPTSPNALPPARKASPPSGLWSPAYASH
inactive: [1] -0.099 | filanesib -0.08 | zotarolimus 0.002 | idasanutlin 0.019 | alisertib -0.045 | gefitinib -0.053 | [3] 0.045 | lapatinib -0.089 | pictilisib -0.114 | [4] -0.039 | [5] 0.005 | [6] -0.006 | duvelisib -0.002 | gandotinib -0.083 | tozasertib -0.054 | [7] 0.047 | doramapimod 0.002
active: [2] -0.319 | crizotinib -0.235 | ispinesib -0.351

NUDCD2 (UniProt Q8WVJ2)
Sequence of UniProt Q8WVJ2 (Q8WVJ2 whole entry, looked up): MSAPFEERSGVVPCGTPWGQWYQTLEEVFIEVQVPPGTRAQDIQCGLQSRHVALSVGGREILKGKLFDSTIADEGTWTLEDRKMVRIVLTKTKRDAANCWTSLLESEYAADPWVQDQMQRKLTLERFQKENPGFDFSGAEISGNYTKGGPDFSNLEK
inactive: [1] 0.072 | filanesib -0.016 | zotarolimus 0.065 | idasanutlin 0.075 | alisertib -0.011 | [2] 0.117 | gefitinib 0.083 | [3] -0.018 | lapatinib -0.038 | pictilisib 0.014 | [4] 0.049 | crizotinib -0.02 | [5] 0.1 | [6] -0.077 | duvelisib 0.004 | gandotinib -0.042 | tozasertib 0.149 | [7] 0.073 | doramapimod -0.049 | ispinesib -0.12

NOP56 (UniProt O00567)
active: filanesib 0.605
inactive: [1] -0.083 | zotarolimus 0.136 | idasanutlin 0.345 | alisertib 0.007 | [2] 0.045 | gefitinib -0.046 | [3] -0.078 | lapatinib 0.098 | pictilisib 0.013 | [4] -0.101 | crizotinib -0.103 | [5] -0.338 | [6] 0.285 | duvelisib -0.022 | gandotinib 0.064 | tozasertib -0.043 | [7] 0 | doramapimod 0.178 | ispinesib 0.162

MND1 (UniProt Q9BWT6)
inactive: [1] -0.037 | filanesib -0.057 | zotarolimus -0.077 | idasanutlin 0.099 | alisertib 0.062 | [2] -0.235 | gefitinib -0.193 | [3] 0.03 | lapatinib -0.025 | pictilisib 0.032 | [4] 0 | crizotinib -0.217 | [5] 0.005 | [6] 0.018 | duvelisib 0.016 | gandotinib -0.076 | tozasertib -0.152 | [7] -0.024 | doramapimod 0.009 | ispinesib -0.184

MPP1 (UniProt Q00013)
inactive: [1] 0.024 | filanesib -0.041 | zotarolimus -0.027 | idasanutlin 0.069 | alisertib 0.032 | [2] 0.016 | gefitinib 0.114 | [3] -0.074 | lapatinib 0.032 | pictilisib 0.096 | [4] 0.064 | crizotinib -0.092 | [5] 0.05 | [6] 0.001 | duvelisib 0.007 | gandotinib -0.073 | tozasertib -0.022 | [7] 0.061 | doramapimod 0.023 | ispinesib -0.108

NOP2 isoform 4 (UniProt P46087)
inactive: [1] -0.053 | filanesib 0.651 | zotarolimus 0.118 | idasanutlin 0.419 | alisertib -0.065 | [2] 0.375 | gefitinib -0.065 | [3] -0.118 | lapatinib 0.456 | pictilisib -0.039 | [4] 0 | crizotinib -0.127 | [5] -0.25 | [6] 0.673 | duvelisib -0.166 | gandotinib 0.231 | tozasertib 0.084 | [7] -0.022 | doramapimod 0.219 | ispinesib 0.163

NAGPA (UniProt Q9UK23)
inactive: [1] -0.025 | filanesib -0.046 | zotarolimus -0.099 | idasanutlin 0.054 | alisertib -0.069 | [2] -0.044 | gefitinib 0.001 | [3] 0.248 | lapatinib 0.139 | pictilisib 0.134 | [4] 0.017 | crizotinib 0.178 | [5] -0.078 | [6] -0.014 | duvelisib 0.067 | gandotinib 0.024 | tozasertib -0.094 | [7] -0.079 | doramapimod 0.072
